# Assay results published in PubChem BioAssay (NCI).
# The panel holds about 83,000 compounds, 20% with a hit somewhere; the sample as a whole holds those more often.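 Negative percent growth values reflect cell death: -40 means 40% of the cells present at the start died, and -100 means all died.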 Unmarked numbers belong to inactive results. Active and inactive are the calls of the source.
# System: HCC-2998 colon
# Test: NCI-60 one-dose screen, 48 h (100 = growth as untreated, 0 = no growth, -100 = all killed)
# Settings: 10 µM unless noted
# Protocol: Growth inhibition of the HCC-2998 human tumor cell line is measured as a screen for anti-cancer activity. Cells are grown in 96 well plates and exposed to the test compound for 48 hours. Compounds are tested at a single concentration, which is 10^-5 M for most compounds. The reported endpoint is percent growth (GI% or GIPRCNT), where numbers from 0 - 100% represent growth inhibition, and numbers from -100% - 0 represent cell death. For example, a value of 40 represents 60% growth inhibition. A value of 0 means no net growth occurred over the course of the experiment. A value of -40 indicates 40% of cells at the beginning of the experiment died by the end of the experiment. A value of -100 means all cells are dead at the end of the experiment.
# NCI-60 Human Tumor Cell Lines Screen was performed using the standard one-dose NCI protocol, which is described in more detail at https://dtp.cancer.gov/discovery_development/nci-60/default.htm.
# Compounds with GIPRCNT values below 10 were considered active. Activity score was based on GIPRCNT using the following formula: […]
# Score is 0 for GIPRCNT values of 100 or above, 50 for GIPRCNT values of 0, and 100 for GIPRCNT values of -100.
row,Structure (SMILES),growth
1,OC1CC2c3ccccc3C1c1ccccc12 (stereo not given),108%
2,Cc1cc(C)c(NC(=O)c2sc3nc4c(cc3c2N)CN(Cc2ccccc2)CC4)c(C)c1,62.3%
3,Cc1ccc(OCCn2c(C)nn(-c3ccc(Cl)cc3)c2=O)cc1,111%
4,CCCOC(=O)C1(O)CCCC1,108%
5,Cc1cc(C(=O)O)c(N)c(C)n1,111%
6,NC(=O)c1cccc(N2Cc3ccccc3OC3=C2C(=O)c2c(O)ccc(O)c2C3=O)c1,-21.1% (active)
7,CCOC(=O)[C@H](CSSc1ncnc2cc[nH]c12)NC(=O)[C@@H](C)c1ccc2cc(OC)ccc2c1,25.4%
8,Cc1cccc(NC(=O)c2sc3nc4c(cc3c2N)CCC4)c1C,33.1%
9,CC/C=C\C[C@H]1C/C=C2/C(=O)C(Cl)=C[C@@H]2C/C=C\CCCC(=O)O1,-80.2% (active)
10,COc1cccc(-c2nc3sccn3c2-c2ccnc(NCCCNS(=O)(=O)c3ccccc3)n2)c1,93.8%
11,CC(C)(C)OC(=O)N1C/C(=C\c2cccs2)C(=O)/C(=C/c2cccs2)C1,106%
12,C#CCN1C(=O)/C(=c2\sc3n(c2=O)C2C(NN=3)N(CC)C(=O)N2CC)c2ccccc21 (stereo not given),-1.47% (active)
13,Cc1ccc(Nc2ncnc3c2sc2ncccc23)cc1,103%
14,C=C1C(=O)O[C@H]2[C@H]1CC/C(COC(=O)NCCc1ccc(OC)cc1)=C\CC[C@@]1(C)O[C@@H]21,71.1%
15,COc1ccc(/C(=N/O)c2cc(F)c(F)c(OC)c2F)cc1O,42.7%
16,CC(C)(C)c1cc(-c2nc3ccc(N4CCN(CCO)CC4)cc3[nH]2)cc(C(C)(C)C)c1O,12.9%
17,COc1ccc(OC)c(C(=O)c2oc3ccc(Br)cc3c2N)c1,36.9%
18,CCN(CC)CCC(=O)c1cccc2ccccc12,97.1%
19,COc1ccc(OC)c(/C=C2\Oc3cc(OCCN4CCCC4)ccc3C2=O)c1,98.7%
20,Cc1ccc(C(=O)c2sc3nc4c(cc3c2N)CCCC4)c(C)c1,39.6%

row,Structure (SMILES),growth
1,O=C(CSc1nc(-c2ccc(Cl)cc2)cn1-c1ccc(Cl)cc1)c1ccc(Br)cc1,89.6%
2,Cc1ccc(Cn2c(-c3nonc3N)nc3ccccc32)cc1,75.1%
3,Cc1cccc2cc(/C=C/C(=O)/C=C/c3ccc(Cl)cc3)c(=O)[nH]c12,-4.78% (active)
4,Nc1c(C(=O)Nc2c(Cl)cccc2Cl)sc2nc3c(cc12)CCCCC3,57%
5,O=S(=O)(NCCCNc1nccc(-c2c(-c3ccc(O)cc3)nc3sccn23)n1)c1ccc(F)cc1,-10.7% (active)
6,COc1ccc(-c2nc3sccn3c2-c2ccnc(NCCCNS(=O)(=O)c3ccc4ccccc4c3)n2)cc1,84.1%
7,COc1cc(OC)cc(-c2n[nH]nc2-c2ccc3c(c2)OCO3)c1,31.9%
8,CC(C)[C@H](CO)Nc1nc(Nc2ccc(C(=O)NCCNS(=O)(=O)c3cccc4c(N(C)C)cccc34)c(Cl)c2)c2ncn(C(C)C)c2n1,15.7%
9,COC(=O)c1ccc(C)cc1,109%
10,COc1cc(C2C=C(C)N=C3SC=C(C)N32)cc(OC)c1OC (stereo not given),-90.5% (active)
11,O=S(=O)(NCCCNc1cc(-c2cn(-c3ccccc3)nc2-c2cccc(O)c2)ccn1)c1ccc(C(F)(F)F)cc1,-30.5% (active)
12,O=[N+]([O-])c1cccc(-c2cc(-c3cc(Br)ccc3O)[nH]n2)c1,43.7%
13,CC/C=C\C/C=C\C[C@H](O)C/C=C1/C(=O)C=C[C@H]1C/C=C\CCC(=O)OC,61.2% [8.25 µM]
14,CCC(C)NCC(=O)O (stereo not given),101%
15,CC/C=C\C[C@H](O)C/C=C1/C(=O)C(Cl)=C[C@@H]1C/C=C\CCCC(=O)OC,-92.1% (active)
16,O=C(Nc1cccc(Cl)c1)c1cc([N+](=O)[O-])ccc1O,29.2%
17,Cc1ccc(Cn2c(-c3cccs3)nc3ccccc32)cc1,94.9%
18,CC(CCc1ccccc1)NC(=O)c1n[nH]c(=O)c2ccccc12 (stereo not given),156%
19,CN1CCN(CCCOc2ccc3nc(Nc4ccc(C(F)(F)F)c(Cl)c4)ccc3c2)CC1,-71.1% (active)
20,Nc1c(C(=O)c2ccc(F)cc2)sc2nc3c(cc12)CCCC3,76.7%
